# Experimental data as given in ChEMBL document CHEMBL3988442, “University of Dundee, Small-Polar-MMV Screening Library” (2021).
# For some of these results: Measured potencies and affinities stand elsewhere.
# Tests used:
# Set-up in all cases: scale not given: direction of the effect not stated beside the values
# [1] = molecular target: Protein translocase subunit SecA (Escherichia coli (strain K12)) (UniProt P10408); test: Assay to Identify E. coli SecA ATPase Inhibitors; type: functional; conditions: 30 µM
# [2] = molecular target: T1, Ubiquitin-activating enzyme e1, putative (Leishmania donovani (strain BPK282A1)) (UniProt E9BSI1); test: Leishmania donovani Ubiquitin Activating Enzyme (LdE1); type: functional; conditions: 30 µM
# T1 sequence (whole entry): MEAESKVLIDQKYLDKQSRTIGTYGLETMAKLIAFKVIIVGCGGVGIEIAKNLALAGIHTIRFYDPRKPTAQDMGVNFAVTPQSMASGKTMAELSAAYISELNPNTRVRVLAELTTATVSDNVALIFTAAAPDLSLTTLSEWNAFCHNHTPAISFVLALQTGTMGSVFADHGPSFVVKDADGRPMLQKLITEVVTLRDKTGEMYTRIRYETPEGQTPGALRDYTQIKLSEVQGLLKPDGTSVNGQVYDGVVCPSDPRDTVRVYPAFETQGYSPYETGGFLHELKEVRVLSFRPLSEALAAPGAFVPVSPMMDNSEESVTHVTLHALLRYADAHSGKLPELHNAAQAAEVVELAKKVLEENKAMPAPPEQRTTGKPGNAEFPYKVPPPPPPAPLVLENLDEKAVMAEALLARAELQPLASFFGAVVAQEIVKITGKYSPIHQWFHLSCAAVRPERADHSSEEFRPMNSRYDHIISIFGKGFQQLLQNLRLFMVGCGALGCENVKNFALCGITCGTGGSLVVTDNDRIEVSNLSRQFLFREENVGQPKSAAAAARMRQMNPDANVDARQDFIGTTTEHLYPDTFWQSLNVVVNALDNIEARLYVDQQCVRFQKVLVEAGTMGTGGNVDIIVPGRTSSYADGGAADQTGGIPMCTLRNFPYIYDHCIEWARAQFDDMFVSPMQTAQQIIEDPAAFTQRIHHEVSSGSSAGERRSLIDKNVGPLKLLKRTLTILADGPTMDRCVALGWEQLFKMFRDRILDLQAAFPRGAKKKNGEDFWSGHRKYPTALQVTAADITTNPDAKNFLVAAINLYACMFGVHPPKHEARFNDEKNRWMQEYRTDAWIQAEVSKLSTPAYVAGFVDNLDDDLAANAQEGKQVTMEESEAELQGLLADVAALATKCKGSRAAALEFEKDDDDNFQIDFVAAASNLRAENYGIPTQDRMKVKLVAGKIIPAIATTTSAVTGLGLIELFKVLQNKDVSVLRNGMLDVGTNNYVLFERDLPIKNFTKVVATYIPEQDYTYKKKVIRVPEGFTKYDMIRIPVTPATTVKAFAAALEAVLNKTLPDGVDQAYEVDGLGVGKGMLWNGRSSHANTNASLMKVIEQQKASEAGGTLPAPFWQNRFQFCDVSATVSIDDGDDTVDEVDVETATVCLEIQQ
# [3] = molecular target: AMP-activated protein kinase, AMPK (Homo sapiens) (UniProt P54646+O43741+P54619+Q9UGJ0+Q9Y478+Q13131+Q9UGI9); test: AMP-dependent Kinase enzyme assay. An in vitro enzyme assay that detects ADP turnover that is directly proportional to AMPK activity. This uses naive AMPK that is activated during the assay with MK-8722; type: functional; conditions: 30 µM
# [4] = molecular target: Sialic acid-binding Ig-like lectin 9 (Homo sapiens) (UniProt Q9Y336); test: Hs-Siglec9 ALPHAscreen SOP 20170721; conditions: 10 µM
# Trypanosoma cruzi = test: Trypanosoma cruzi phosphomannomutase and mannose-1-phosphate guanylyltransferase assay; type: functional; conditions: 10 µM
# [5] = molecular target: T2, Arginase-2, mitochondrial (Homo sapiens) (UniProt P78540); test: in vitro enzyme assay to detect the production of urea directly proportional to the activity of Arginase II; type: functional; conditions: 33.3 µM; also: in the data most compounds retested in dose-response had high values
# T2 sequence (whole entry): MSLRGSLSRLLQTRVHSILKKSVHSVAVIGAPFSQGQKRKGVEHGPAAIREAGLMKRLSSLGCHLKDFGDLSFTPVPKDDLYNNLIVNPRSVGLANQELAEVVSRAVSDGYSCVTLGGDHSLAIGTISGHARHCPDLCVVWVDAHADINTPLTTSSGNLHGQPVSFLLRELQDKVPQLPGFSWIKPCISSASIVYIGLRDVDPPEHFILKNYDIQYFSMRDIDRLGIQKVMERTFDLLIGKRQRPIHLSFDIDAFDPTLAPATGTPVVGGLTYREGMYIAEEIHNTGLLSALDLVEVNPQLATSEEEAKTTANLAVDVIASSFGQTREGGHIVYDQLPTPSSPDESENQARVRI
# [6] = molecular target: T3, Proteasome subunit beta (Trypanosoma cruzi) (UniProt O96673); test: Trypanosoma cruzi proteasome chymotrypsin-like activity (TcProtChymo) assay.; also: in the data most compounds retested in dose-response had high values; type: functional; conditions: 9.37 µM
# T3 sequence (whole entry): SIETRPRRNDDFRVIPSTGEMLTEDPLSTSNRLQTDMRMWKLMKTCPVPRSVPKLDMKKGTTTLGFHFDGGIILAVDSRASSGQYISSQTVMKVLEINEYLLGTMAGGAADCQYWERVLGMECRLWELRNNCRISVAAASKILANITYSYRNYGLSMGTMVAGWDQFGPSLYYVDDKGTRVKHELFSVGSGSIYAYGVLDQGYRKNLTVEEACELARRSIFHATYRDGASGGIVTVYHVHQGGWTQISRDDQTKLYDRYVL
# Homo sapiens = species: Homo sapiens; test: To identify inhibition of the IFN signalling (Jak-Stat) pathway via expression of an eGFP reporter gene under the control of an IFN-stimulated response element (ISRE) containing MxA promoter.; type: functional; conditions: 30 µM
# [7] = molecular target: T4, Tyrosyl-tRNA synthetase, putative (Trypanosoma cruzi (strain CL Brener)) (UniProt Q4DSP6); test: Trypanosoma cruzi tyrosyl tRNA synthetase (TcYRS) _High Tyrosine SOP; type: functional; conditions: 30 µM; also: in the data most compounds retested in dose-response had high values
# T4 sequence (whole entry): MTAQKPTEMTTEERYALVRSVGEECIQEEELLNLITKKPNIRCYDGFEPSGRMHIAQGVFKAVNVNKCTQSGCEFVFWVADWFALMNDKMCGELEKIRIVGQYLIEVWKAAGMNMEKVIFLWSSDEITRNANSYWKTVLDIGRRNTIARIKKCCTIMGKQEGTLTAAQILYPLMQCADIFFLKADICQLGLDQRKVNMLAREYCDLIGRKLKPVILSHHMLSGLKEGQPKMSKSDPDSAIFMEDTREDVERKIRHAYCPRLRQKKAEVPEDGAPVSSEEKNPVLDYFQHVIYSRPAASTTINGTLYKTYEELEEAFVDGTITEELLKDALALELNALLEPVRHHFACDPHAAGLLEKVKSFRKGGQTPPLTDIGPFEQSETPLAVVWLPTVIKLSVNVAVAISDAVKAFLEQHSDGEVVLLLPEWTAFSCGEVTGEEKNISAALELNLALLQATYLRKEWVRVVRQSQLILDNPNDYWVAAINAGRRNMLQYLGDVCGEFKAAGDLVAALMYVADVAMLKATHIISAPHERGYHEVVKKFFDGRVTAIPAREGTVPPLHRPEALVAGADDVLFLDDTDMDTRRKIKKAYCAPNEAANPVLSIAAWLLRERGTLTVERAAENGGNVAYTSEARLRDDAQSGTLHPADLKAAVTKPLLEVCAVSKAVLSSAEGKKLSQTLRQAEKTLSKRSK
# [8] = molecular target: T4, Tyrosyl-tRNA synthetase, putative (Trypanosoma cruzi (strain CL Brener)); test: Trypanosoma cruzi tyrosyl tRNA synthetase (TcYRS) SOP; type: functional; conditions: 30 µM
# [9] = molecular target: Chromo domain-containing protein 1 (Saccharomyces cerevisiae (strain ATCC 204508 / S288c) (Baker's yeast)) (UniProt P32657); test: ScCHD-1 Enzyme Inhibition Assay; type: functional; conditions: 30 µM; also: in the data most compounds retested in dose-response had high values
# Sequence of Chromo domain-containing protein 1 (Saccharomyces cerevisiae (strain ATCC 204508 / S288c) (Baker's yeast)) (P32657 whole entry, the tested form may be a part): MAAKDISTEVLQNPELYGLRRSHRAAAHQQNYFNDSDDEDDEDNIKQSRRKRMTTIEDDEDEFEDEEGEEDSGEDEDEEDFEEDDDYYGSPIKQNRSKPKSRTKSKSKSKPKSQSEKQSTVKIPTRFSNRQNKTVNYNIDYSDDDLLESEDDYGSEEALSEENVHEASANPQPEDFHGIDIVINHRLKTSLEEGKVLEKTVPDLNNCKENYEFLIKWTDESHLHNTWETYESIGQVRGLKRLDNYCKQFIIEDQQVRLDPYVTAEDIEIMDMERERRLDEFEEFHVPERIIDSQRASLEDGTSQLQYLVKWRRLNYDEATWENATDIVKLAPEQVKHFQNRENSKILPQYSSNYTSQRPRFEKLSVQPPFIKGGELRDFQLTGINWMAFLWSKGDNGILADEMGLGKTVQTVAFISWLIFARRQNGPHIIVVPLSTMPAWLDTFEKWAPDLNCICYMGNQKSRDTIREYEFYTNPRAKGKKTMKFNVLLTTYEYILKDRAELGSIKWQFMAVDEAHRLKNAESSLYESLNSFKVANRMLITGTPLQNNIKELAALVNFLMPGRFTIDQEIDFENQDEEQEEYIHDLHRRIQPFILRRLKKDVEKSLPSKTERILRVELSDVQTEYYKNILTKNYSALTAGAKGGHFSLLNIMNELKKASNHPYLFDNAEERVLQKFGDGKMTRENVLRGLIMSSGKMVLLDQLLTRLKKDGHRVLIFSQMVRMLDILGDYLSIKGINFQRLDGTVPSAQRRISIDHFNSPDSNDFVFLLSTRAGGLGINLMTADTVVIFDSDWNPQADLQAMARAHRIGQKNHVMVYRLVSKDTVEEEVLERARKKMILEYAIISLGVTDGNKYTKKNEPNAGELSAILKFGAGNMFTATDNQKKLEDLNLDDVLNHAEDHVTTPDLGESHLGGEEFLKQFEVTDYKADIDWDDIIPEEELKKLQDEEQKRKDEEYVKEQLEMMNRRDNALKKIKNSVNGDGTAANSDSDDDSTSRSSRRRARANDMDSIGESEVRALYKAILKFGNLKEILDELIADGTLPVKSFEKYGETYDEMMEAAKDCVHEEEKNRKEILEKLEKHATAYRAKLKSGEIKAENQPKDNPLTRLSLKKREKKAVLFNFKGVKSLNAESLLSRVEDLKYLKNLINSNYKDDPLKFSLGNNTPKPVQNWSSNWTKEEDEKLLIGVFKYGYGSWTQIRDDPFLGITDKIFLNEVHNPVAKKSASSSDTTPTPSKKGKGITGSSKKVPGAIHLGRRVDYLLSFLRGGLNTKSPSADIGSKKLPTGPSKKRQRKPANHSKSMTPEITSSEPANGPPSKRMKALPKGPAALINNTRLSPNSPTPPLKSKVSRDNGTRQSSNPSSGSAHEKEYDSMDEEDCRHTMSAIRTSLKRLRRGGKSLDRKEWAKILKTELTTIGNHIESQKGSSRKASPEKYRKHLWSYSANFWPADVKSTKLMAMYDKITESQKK
# Sequence of Sialic acid-binding Ig-like lectin 9 (Homo sapiens) (Q9Y336 whole entry): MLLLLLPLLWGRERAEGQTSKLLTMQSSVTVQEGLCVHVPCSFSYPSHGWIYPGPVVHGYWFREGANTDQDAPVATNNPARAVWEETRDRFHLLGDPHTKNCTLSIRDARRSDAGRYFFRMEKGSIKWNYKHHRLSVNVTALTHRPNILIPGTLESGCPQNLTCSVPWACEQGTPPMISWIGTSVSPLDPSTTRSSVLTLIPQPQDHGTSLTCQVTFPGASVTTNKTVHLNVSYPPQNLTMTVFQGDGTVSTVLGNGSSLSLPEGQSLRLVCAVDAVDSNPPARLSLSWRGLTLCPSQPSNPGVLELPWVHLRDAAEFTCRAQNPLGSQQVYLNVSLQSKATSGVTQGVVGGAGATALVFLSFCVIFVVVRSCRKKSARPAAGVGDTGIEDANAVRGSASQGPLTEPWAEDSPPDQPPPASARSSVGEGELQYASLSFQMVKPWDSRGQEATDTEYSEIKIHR
# Sequence of Protein translocase subunit SecA (Escherichia coli (strain K12)) (P10408 whole entry): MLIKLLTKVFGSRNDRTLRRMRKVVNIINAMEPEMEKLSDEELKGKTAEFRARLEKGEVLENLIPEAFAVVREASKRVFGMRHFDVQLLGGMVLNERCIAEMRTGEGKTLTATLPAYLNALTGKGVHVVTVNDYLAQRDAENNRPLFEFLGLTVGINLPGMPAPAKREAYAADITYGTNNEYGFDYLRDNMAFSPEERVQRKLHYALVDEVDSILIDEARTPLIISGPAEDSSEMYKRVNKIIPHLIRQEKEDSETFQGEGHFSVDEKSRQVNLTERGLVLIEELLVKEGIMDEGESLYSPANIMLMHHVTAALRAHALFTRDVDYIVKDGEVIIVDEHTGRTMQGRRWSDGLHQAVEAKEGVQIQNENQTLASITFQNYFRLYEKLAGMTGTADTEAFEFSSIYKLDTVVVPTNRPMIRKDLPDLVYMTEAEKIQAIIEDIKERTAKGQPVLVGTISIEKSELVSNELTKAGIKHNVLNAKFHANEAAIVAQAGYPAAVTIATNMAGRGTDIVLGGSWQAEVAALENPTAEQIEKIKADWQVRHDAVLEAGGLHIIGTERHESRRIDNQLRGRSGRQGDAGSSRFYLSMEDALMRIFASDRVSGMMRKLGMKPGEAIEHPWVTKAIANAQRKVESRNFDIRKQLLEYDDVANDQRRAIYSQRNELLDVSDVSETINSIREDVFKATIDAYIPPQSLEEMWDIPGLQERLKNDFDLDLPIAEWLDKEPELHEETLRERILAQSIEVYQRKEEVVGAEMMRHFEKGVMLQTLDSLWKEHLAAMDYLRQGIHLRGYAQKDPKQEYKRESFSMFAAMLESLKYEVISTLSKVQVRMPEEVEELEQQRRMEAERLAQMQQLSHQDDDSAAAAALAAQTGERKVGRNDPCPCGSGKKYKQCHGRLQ
SMILES,Percent Effect [1] [%],Percent Effect [2] [%],Percent Effect [3] [%],Percent Effect [4] [%],Percent Effect (Trypanosoma cruzi) [%],Percent Effect [5] [%],Percent Effect [6] [%],Percent Effect (Homo sapiens) [%],Percent Effect [7] [%],Percent Effect [8] [%],Percent Effect [9] [%]
CN1CCN(C(=O)c2ccc(=O)n(C)c2)c2ccccc21,-6.34,18.9,-11,20.6,3.25,-0.554,2.51,6.73,16.8,25.6,-6.38
O=C(Nc1cc(C(F)(F)F)c[nH]c1=O)c1ccco1,-2.24,-2.63,19.1,5.92,0.28,-15.5,10.9,-15.5,6.4,6.17,0.552
O=C(NCCc1csc(N2CCCC2)n1)N(C1CCCC1)C1CC1,0.399,-5.33,-9.08,16,-1.66,2.08,27.4,6.62,12.6,11.1,-6.87
CCCNC(=O)c1ccc2c(c1)C(=O)N(CC(C)C)C2=O,-2.78,-8.11,0.767,5.78,-2.32,-10,3.45,0.98,0.529,2.44,-2.46
Cc1cccn2c(=O)cc(OC(=O)c3ccccc3)nc12,1.09,0,45.4,-1.9,-4.97,-14.2,5.27,-1.07,0,0,-3.23
CC1CCN(c2ncc3c(n2)CN(c2ccccc2)C3=O)CC1,-5.32,5.2,-0.285,2.67,-5.8,-30.3,-5.82,-2.62,2.15,11.1,5.77
CC(C)c1cc(NCC(O)c2ccc(F)cc2)n2nccc2n1 (stereo not drawn),-2.04,2.7,10.8,1.77,1.35,-4.29,3.97,38.1,2.65,7.32,4.86
Cc1cc(CN(C)C(=O)C2CCCN(C(=O)c3cccs3)C2)no1 (stereo not drawn),-3.6,10.4,1.53,10.4,3.64,-9.65,15.5,-5.21,5.38,16.1,-2.24
